Several values for one entry are separate records, joined by “and”; a condition that tells them apart may be missing. Equal entries are not always repeated. Screen size: about 5,500 compounds; about 2,000 (36%) were called active. Roughly 18% stayed inconclusive and do not appear here. Cut-off read from the data, not from the text of the source: active = normalized growth mostly below about 0.91 (no sharp cut-off); inconclusive = no clear call, values can overlap the other calls; inactive = mostly above about 0.92. The list shows a part of the results.
Experiment: chemical genetic growth profiling, strain panel (AID 1159580);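 note: tested at 20 µM; growth read once vehicle control cultures reached saturation at 30 °C; 1 = growth at the plate median or of vehicle wells; lower values mean less growth of the strain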
Details: S. cerevisiae deletion strains, growth OD

Measured: normalized growth

CCCC(=O)Nc1ncnc2c1ncn2C1O[C@@H]2COP(=O)(O)O[C@H]2[C@H]1OC(=O)CCC (stereo not given in full)
inactive: locus YAL013W, strain DEP1, active compounds read low 1 | locus YAL021C, strain ccr4, active compounds read low 0.981 | locus YAL026C, strain drs2, active compounds read low 0.986 | locus YAL030W, strain snc1, active compounds read low 0.994 | locus YBL061C, strain skt5, active compounds read low 0.97 | locus YBR009C, strain hhf1, active compounds read low 0.962 | locus YBR021W, strain FUR4, active compounds read low 0.999 | locus YBR023C, strain chs3, active compounds read low 0.974 | locus YBR171W, strain sec66, active compounds read low 0.971 | locus YBR229C, strain ROT2, active compounds read low 1.01 | locus YBR231C, strain swc5, active compounds read low 0.995 | locus YBR279W, strain paf1, active compounds read low 0.981 | locus YCL011C, strain gbp2, active compounds read low 0.958 | locus YCL016C, strain dcc1, active compounds read low 0.952 | locus YCL029C, strain bik1, active compounds read low 1.02 | locus YCL061C, strain MRC1, active compounds read low 0.977 | locus YCL069W, strain vba3, active compounds read low 0.974 | locus YCR088W, strain abp1, active compounds read low 0.984 | locus YDL005C, strain med2, active compounds read low 0.982 | locus YDL035C, strain GPR1, active compounds read low 1.02 | locus YDL040C, strain nat1, active compounds read low 0.987 | locus YDL074C, strain BRE1, active compounds read low 1 | locus YDL101C, strain DUN1, active compounds read low 1.01 | locus YDL134C, strain PPH21, active compounds read low 1.01 | locus YDL185W, strain tfp1, active compounds read low 1.02 | locus YDL192W, strain arf1, active compounds read low 1.01 | locus YDR001C, strain nth1, active compounds read low 0.986 | locus YDR069C, strain doa4, active compounds read low 0.999 | locus YDR101C, strain arx1, active compounds read low 1.02 | locus YDR137W, strain rgp1, active compounds read low 0.973 | locus YDR150W, strain NUM1, active compounds read low 1 | locus YDR159W, strain sac3, active compounds read low 1.01 | locus YDR162C, strain NBP2, active compounds read low 1.01 | locus YDR195W, strain ref2 1 | locus YDR297W, strain sur2, active compounds read low 0.985 | locus YDR318W, strain mcm21, active compounds read low 1.02 | locus YDR334W, strain swr1, active compounds read low 0.975 | locus YDR335W, strain msn5, active compounds read low 0.988 | locus YDR388W, active compounds read low 1.02 | locus YDR392W, strain spt3, active compounds read low 0.869 | locus YDR502C, strain sam2, active compounds read low 1.01 | locus YEL003W, strain gim4, active compounds read low 0.995 | locus YEL037C, strain rad23, active compounds read low 0.984 | locus YEL061C, strain CIN8 (second series), active compounds read low 0.985 | locus YEL061C, strain CIN8, active compounds read low 1.01 | locus YER015W, strain faa2, active compounds read low 0.98 | locus YER016W, strain bim1, active compounds read low 0.975 | locus YER110C, active compounds read low 1.03 | locus YER111C, strain swi4, active compounds read low 0.973 | locus YER155C, strain BEM2 (second series), active compounds read low 1.01 | locus YER155C, strain BEM2, active compounds read low 0.996 | locus YER167W, strain BCK2, active compounds read low 1.01 | locus YFR010W, strain ubp6, active compounds read low 0.988 | locus YGL078C, strain dbp3, active compounds read low 1.02 | locus YGL086W, strain mad1, active compounds read low 1 | locus YGL167C, strain pmr1, active compounds read low 0.981 | locus YGL173C, strain kem1, active compounds read low 0.979 | locus YGL227W, strain vid30, active compounds read low 0.978 | locus YGL240W, strain doc1, active compounds read low 1.02 | locus YGL248W, strain PDE1, active compounds read low 1.01 | locus YGL253W, strain hxk2, active compounds read low 0.996 | locus YGR135W, strain pre9, active compounds read low 1.03 | locus YGR229C, strain SMI1, active compounds read low 1.01 | locus YGR252W, strain gcn5, active compounds read low 1.04 | locus YHR013C, strain ard1, active compounds read low 0.973 | locus YHR027C, strain rpn1, active compounds read low 0.979 | locus YHR030C, strain SLT2, active compounds read low 1 and 1.02 | locus YHR079C, strain IRE1 (second series), active compounds read low 1.02 | locus YHR079C, strain IRE1, active compounds read low 1.03 | locus YHR094C, strain hxt1, active compounds read low 1.02 | locus YHR129C, strain ARP1, active compounds read low 1 | locus YHR142W, strain chs7, active compounds read low 0.944 | locus YHR200W, strain rpn10, active compounds read low 1.02 | locus YIL066C, strain RNR3, active compounds read low 1.02 | locus YIL073C, strain SPO22, active compounds read low 1.06 | locus YIL125W, strain kgd1, active compounds read low 1.02 | locus YIR030C, strain dcg1, active compounds read low 1.02 | locus YJL092W, strain hpr5, active compounds read low 0.985 | locus YJL095W, strain BCK1 (second series), active compounds read low 0.979 | locus YJL095W, strain BCK1, active compounds read low 1 and 1.03 | locus YJL115W, strain asf1, active compounds read low 0.985 | locus YJL129C, strain trk1, active compounds read low 0.949 | locus YJL134W, strain LCB3, active compounds read low 1.01 | locus YJL154C, strain vps35, active compounds read low 0.97 | locus YJL164C, strain tpk1, active compounds read low 0.968 | locus YJL166W, strain qcr8, active compounds read low 1.01 | locus YJL168C, strain set2, active compounds read low 1.03 | locus YJL187C, strain SWE1 (second series), active compounds read low 1 | locus YJL187C, strain SWE1, active compounds read low 0.992 | locus YJR043C, strain POL32, active compounds read low 1.01

— PubChem BioAssay AID1159580 (chemical genetic matrix, 2015)
